Data reported in article PMC5540273 (PLoS ONE, 2017).
Several values for one entry are separate records, joined by “and”; a condition that tells them apart may be missing. Identical values can stand only once. Like-named read-outs stand apart in the source and are kept apart here.

How the values were obtained:
Conditions in all cases: concentration: 1 μM, replicates: in singlicate, n = 1
CSNK1A1L = tested on: CSNK1A1L
CSNK1A1 = tested on: CSNK1A1
CSNK1D = tested on: CSNK1D
CSNK1E = tested on: CSNK1E
CSNK1G1 = tested on: CSNK1G1
CSNK1G2 = tested on: CSNK1G2
CSNK1G3 = tested on: CSNK1G3
CSNK2A1 = tested on: CSNK2A1
CSNK2A2 = tested on: CSNK2A2
CTK = tested on: T1, CTK
T1 construct: gene MATK

DAPK1 = tested on: DAPK1
DAPK2 = tested on: DAPK2
DAPK3 = tested on: DAPK3
DCAMKL1 = tested on: T2, DCAMKL1
T2 construct: gene DCLK1

DCAMKL2 = tested on: T3, DCAMKL2
T3 construct: gene DCLK2

DCAMKL3 = tested on: T4, DCAMKL3
T4 construct: gene DCLK3

DDR1 = tested on: DDR1
DDR2 = tested on: DDR2
DLK = tested on: T5, DLK
T5 construct: gene MAP3K12

DMPK2 = tested on: T6, DMPK2
T6 construct: gene CDC42BPG
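Further: KINOMEscan kinase panel screen.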

CN1c2ccc(CNc3ccc(F)cc3)cc2-c2c(cnn2C)S1(=O)=O
%Inh (CSNK1A1L): 0% | %Inh (CSNK1A1): 1% | %Inh (CSNK1D): 0% | %Inh (CSNK1E): 0% | %Inh (CSNK1G1): 0% | %Inh (CSNK1G2): 0% | %Inh (CSNK1G3): 0% | %Inh (CSNK2A1): 0% | %Inh (CSNK2A2): 0% | %Inh (CTK): 0% | %Inh (DAPK1): 11% | %Inh (DAPK2): 0% | %Inh (DAPK3): 0% | %Inh (DCAMKL1): 14% | %Inh (DCAMKL2): 0% | %Inh (DCAMKL3): 0% | %Inh (DDR1): 4% | %Inh (DDR2): 35% | %Inh (DLK): 0% | %Inh (DMPK2): 0%

O=C(Nc1n[nH]c2cc(-c3cccc(F)c3)ccc12)C1CC1 [SB-735464]
%Inh (CSNK1A1L): 10% | %Inh (CSNK1A1): 0% | %Inh (CSNK1D): 0% | %Inh (CSNK1E): 0% | %Inh (CSNK1G1): 0% | %Inh (CSNK1G2): 0% | %Inh (CSNK1G3): 0% | %Inh (CSNK2A1): 3% | %Inh (CSNK2A2): 24% | %Inh (CTK): 49% | %Inh (DAPK1): 1% | %Inh (DAPK2): 11% | %Inh (DAPK3): 0% | %Inh (DCAMKL1): 11% | %Inh (DCAMKL2): 0% | %Inh (DCAMKL3): 0% | %Inh (DDR1): 4% | %Inh (DDR2): 8% | %Inh (DLK): 0% | %Inh (DMPK2): 0%

NCC(NC(=O)c1cc(-c2cn[nH]c2)c(-c2ccnc3[nH]ccc23)s1)c1ccccc1.O=C(O)C(F)(F)F.O=C(O)C(F)(F)F (stereo not drawn) [GSK1325775]
%Inh (CSNK1A1L): 87% | %Inh (CSNK1A1): 93.3% | %Inh (CSNK1D): 91.9% | %Inh (CSNK1E): 99.4% | %Inh (CSNK1G1): 55% | %Inh (CSNK1G2): 90% | %Inh (CSNK1G3): 81% | %Inh (CSNK2A1): 15% | %Inh (CSNK2A2): 33% | %Inh (CTK): 0% | %Inh (DAPK1): 71% | %Inh (DAPK2): 37% | %Inh (DAPK3): 87% | %Inh (DCAMKL1): 6% | %Inh (DCAMKL2): 0% | %Inh (DCAMKL3): 0% | %Inh (DDR1): 0% | %Inh (DDR2): 43% | %Inh (DLK): 37% | %Inh (DMPK2): 89%

O=C(c1ccc(-c2cc(-c3c[nH]nc3-c3ccccn3)ccn2)cc1)N1CCOCC1 [GW812171]
%Inh (CSNK1A1L): 0% | %Inh (CSNK1A1): 32% | %Inh (CSNK1D): 49% | %Inh (CSNK1E): 17% | %Inh (CSNK1G1): 19% | %Inh (CSNK1G2): 0% | %Inh (CSNK1G3): 0% | %Inh (CSNK2A1): 0% | %Inh (CSNK2A2): 0% | %Inh (CTK): 49% | %Inh (DAPK1): 0% | %Inh (DAPK2): 0% | %Inh (DAPK3): 11% | %Inh (DCAMKL1): 30% | %Inh (DCAMKL2): 0% | %Inh (DCAMKL3): 0% | %Inh (DDR1): 0% | %Inh (DDR2): 30% | %Inh (DLK): 0% | %Inh (DMPK2): 0%

NCCNS(=O)(=O)c1ccc(-c2ccnc3[nH]ccc23)cc1 [GSK977617]
%Inh (CSNK1A1L; 1 µM): 76% and 61% | %Inh (CSNK1A1; 1 µM): 88% and 93.1% | %Inh (CSNK1D; 1 µM): 77% and 70% | %Inh (CSNK1E; 1 µM): 85% and 86% | %Inh (CSNK1G1; 1 µM): 20% and 0% | %Inh (CSNK1G2; 1 µM): 58% and 24% | %Inh (CSNK1G3; 1 µM): 51% and 59% | %Inh (CSNK2A1; 1 µM): 72% and 56% | %Inh (CSNK2A2; 1 µM): 63% and 56% | %Inh (CTK): 0% | %Inh (DAPK1; 1 µM): 94% and 90.7% | %Inh (DAPK2; 1 µM): 91.4% and 86% | %Inh (DAPK3; 1 µM): 98.5% and 97.6% | %Inh (DCAMKL1; 1 µM): 50% and 52% | %Inh (DCAMKL2; 1 µM): 34% and 28% | %Inh (DCAMKL3; 1 µM): 58% and 39% | %Inh (DDR1): 0% | %Inh (DDR2; 1 µM): 12% and 8% | %Inh (DLK; 1 µM): 48% and 40% | %Inh (DMPK2; 1 µM): 78% and 71%

Cl.Cl.Cl.Fc1ccc(-c2ncn(C3CCNCC3)c2-c2ccnc(Nc3ccccc3)n2)cc1 [SB-238039]
%Inh (CSNK1A1L): 98.9% | %Inh (CSNK1A1): 97.7% | %Inh (CSNK1D; 1 µM): 95.2% and 93.4% | %Inh (CSNK1E): 99.9% | %Inh (CSNK1G1; 1 µM): 78% and 75% | %Inh (CSNK1G2; 1 µM): 99.5% and 98.9% | %Inh (CSNK1G3; 1 µM): 99.2% and 96.6% | %Inh (CSNK2A1; 1 µM): 0% and 19% | %Inh (CSNK2A2; 1 µM): 0% and 25% | %Inh (CTK; 1 µM): 40% and 1% | %Inh (DAPK1; 1 µM): 0% and 24% | %Inh (DAPK2): 0% | %Inh (DAPK3; 1 µM): 18% and 0% | %Inh (DCAMKL1; 1 µM): 18% and 12% | %Inh (DCAMKL2; 1 µM): 22% and 33% | %Inh (DCAMKL3; 1 µM): 8% and 75% | %Inh (DDR1; 1 µM): 87% and 84% | %Inh (DDR2; 1 µM): 87% and 63% | %Inh (DLK; 1 µM): 29% and 7% | %Inh (DMPK2; 1 µM): 99.9% and 99.8%

CCc1ccnc(/C=C/c2n[nH]c3cc(Sc4ccccc4C(=O)NC)ccc23)c1
%Inh (CSNK1A1L): 0% | %Inh (CSNK1A1): 26% | %Inh (CSNK1D): 8% | %Inh (CSNK1E): 0% | %Inh (CSNK1G1): 0% | %Inh (CSNK1G2): 0% | %Inh (CSNK1G3): 0% | %Inh (CSNK2A1): 0% | %Inh (CSNK2A2): 0% | %Inh (CTK): 0% | %Inh (DAPK1): 17% | %Inh (DAPK2): 0% | %Inh (DAPK3): 0% | %Inh (DCAMKL1): 0% | %Inh (DCAMKL2): 0% | %Inh (DCAMKL3): 8% | %Inh (DDR1): 0% | %Inh (DDR2): 13% | %Inh (DLK): 30% | %Inh (DMPK2): 0%

CCc1nc(-c2cccc(C)c2)c(-c2ccnc(NCc3ccccc3)c2)s1
%Inh (CSNK1A1L): 11% | %Inh (CSNK1A1): 8% | %Inh (CSNK1D): 29% | %Inh (CSNK1E): 8% | %Inh (CSNK1G1): 0% | %Inh (CSNK1G2): 0% | %Inh (CSNK1G3): 0% | %Inh (CSNK2A1): 0% | %Inh (CSNK2A2): 0% | %Inh (CTK): 17% | %Inh (DAPK1): 2% | %Inh (DAPK2): 10% | %Inh (DAPK3): 0% | %Inh (DCAMKL1): 10% | %Inh (DCAMKL2): 8% | %Inh (DCAMKL3): 0% | %Inh (DDR1): 14% | %Inh (DDR2): 18% | %Inh (DLK): 0% | %Inh (DMPK2): 5%

Cc1nnc(-c2ccc3occ(-c4ccc(C(C)O)cc4)c3c2)o1 (stereo not drawn)
%Inh (CSNK1A1L): 0% | %Inh (CSNK1A1): 14% | %Inh (CSNK1D): 0% | %Inh (CSNK1E): 7% | %Inh (CSNK1G1): 0% | %Inh (CSNK1G2): 9% | %Inh (CSNK1G3): 0% | %Inh (CSNK2A1): 25% | %Inh (CSNK2A2): 53% | %Inh (CTK): 0% | %Inh (DAPK1): 7% | %Inh (DAPK2): 0% | %Inh (DAPK3): 0% | %Inh (DCAMKL1): 13% | %Inh (DCAMKL2): 12% | %Inh (DCAMKL3): 11% | %Inh (DDR1): 12% | %Inh (DDR2): 12% | %Inh (DLK): 0% | %Inh (DMPK2): 3%
